Inconclusive results are not listed. The source holds several records for some structures; these can differ, active in one and inactive in another. Active and inactive are the calls of the source. Unless noted, calls follow the shape of the full dose curve.
Columns and labels:
[1] = Nuclear factor erythroid 2-related factor 2/antioxidant responsive element (Nrf2/ARE) small molecule agonists: qHTS cell viability counter screen in human keratinocytes (AID 1919968; active = well fitted curve in the direction sought with a large enough effect in the repeat runs; an effect the other way counts as inactive or inconclusive; also: nearly all actives have a fitted effect of over 55% in size; also: potency is read from the fitted curve at half-maximal effect)
Procedure, shortened: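 Seed 1,500 KeratinoSens cells per well, then incubate 5 h at 37 C/5% CO2. Add compounds in DMSO and incubate 23 h. Add CellTiter-Fluor, wait 1 h and read fluorescence.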

[2] = Nuclear factor erythroid 2-related factor 2/antioxidant responsive element (Nrf2/ARE) small molecule agonists: luciferase reporter gene qHTS assay in human keratinocytes (AID 1919969); also: nearly all actives have a fitted effect of over 35% in size
[3] = target: Gonadotropin-releasing hormone receptor (Homo sapiens) (UniProt P30968); experiment: Human gonadotropin-releasing hormone receptor (GnRHR) small molecule agonists, calcium flux assay in GnRHR-HEK293 cells (AID 1920063); also: nearly all actives have a fitted effect of over 35% in size
Sequence of Gonadotropin-releasing hormone receptor (Homo sapiens) (P30968 whole entry, looked up): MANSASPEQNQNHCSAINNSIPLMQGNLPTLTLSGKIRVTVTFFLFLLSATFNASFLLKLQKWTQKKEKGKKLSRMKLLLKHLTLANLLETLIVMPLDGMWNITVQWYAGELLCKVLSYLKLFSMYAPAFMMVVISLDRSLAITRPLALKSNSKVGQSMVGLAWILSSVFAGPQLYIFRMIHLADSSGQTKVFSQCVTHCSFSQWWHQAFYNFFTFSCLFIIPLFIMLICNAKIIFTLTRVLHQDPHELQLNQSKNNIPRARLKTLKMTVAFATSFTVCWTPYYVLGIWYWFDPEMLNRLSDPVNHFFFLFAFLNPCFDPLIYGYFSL
Procedure, shortened: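 Cells: HEK293 stably expressing human GnRHR. Steps: overnight (18 h) culture, 1 h calcium dye loading at 37 C, compound addition, kinetic fluorescence read at 480/540 nm. Each compound tested at 15 concentrations in triplicate.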

[4] = target: KiSS-1 receptor (Homo sapiens) (UniProt Q969F8); experiment: Human kisspeptin (KISS1R) small molecule agonists, calcium flux assay in KISS1R-HEK293 cells (AID 1920064; active = well fitted curve in the direction sought with a large enough effect in the repeat runs; an effect the other way counts as inactive or inconclusive)
Sequence of KiSS-1 receptor (Homo sapiens) (Q969F8 whole entry, looked up): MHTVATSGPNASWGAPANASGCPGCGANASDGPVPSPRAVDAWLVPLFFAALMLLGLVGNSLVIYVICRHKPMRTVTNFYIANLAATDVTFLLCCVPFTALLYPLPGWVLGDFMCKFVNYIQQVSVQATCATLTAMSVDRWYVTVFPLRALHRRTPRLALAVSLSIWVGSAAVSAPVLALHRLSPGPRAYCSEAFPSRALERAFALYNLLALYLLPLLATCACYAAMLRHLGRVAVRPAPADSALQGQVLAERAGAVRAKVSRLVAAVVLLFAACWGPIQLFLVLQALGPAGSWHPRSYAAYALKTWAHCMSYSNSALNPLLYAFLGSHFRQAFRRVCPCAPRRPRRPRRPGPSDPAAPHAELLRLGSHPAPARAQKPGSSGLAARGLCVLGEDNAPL
Procedure, shortened: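 Cells plated and incubated 18 h; dye added, 1 h at 37 C; compounds in DMSO pinned in; signal read at 480/540 nm every second for 3 min. Each compound tested at 15 concentrations in triplicate.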

[5] = p53 small molecule agonists, cell-based qHTS assay with human liver microsomes (AID 1963577)
Procedure, shortened: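 p53RE-bla reporter cells were pre-incubated 5 h at 37 C, then treated with compounds plus human liver microsomes (0.5 mg/mL final) and NADPH (0.5 mg/mL final) for 16 h at 37 C. Beta-lactamase activity was read by LiveBLAzer fluorescence after 2 h at room temperature.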

[6] = p53 small molecule agonists, cell-based qHTS assay with human liver microsomes: qHTS cell viability counter screen (AID 1963579); also: nearly all actives have a fitted effect of over 45% in size
Procedure, shortened: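 p53RE-bla cells (4,000/well) were pre-incubated 5 h at 37 C, then given compounds in DMSO plus human liver microsomes (0.5 mg/mL final) and NADPH (0.5 mg/mL final) for 16 h at 37 C. Viability was read by CellTiter-Glo luminescence.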

[7] = p53 small molecule agonists, cell-based qHTS assay with rat liver microsomes: qHTS cell viability counter screen (AID 1963580); also: nearly all actives have a fitted effect of over 45% in size
Procedure, shortened: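 In HCT-116 cells carrying a p53 response element-bla reporter, compounds were metabolically activated in situ by rat liver microsomes with NADPH over 16 h. Cell ATP content then served as the cytotoxicity measure.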

[8] = p53 small molecule agonists, cell-based qHTS assay: qHTS cell viability counter screen (AID 1963581); also: nearly all actives have a fitted effect of over 45% in size
Procedure, shortened: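 Cells: HCT-116 with p53 response element-driven beta-lactamase. Treatment: 16 h, 37 C, compounds in DMSO. Read: CellTiter-Glo luminescence after 30 min RT.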

[9] = p53 small molecule agonists, cell-based qHTS assay (AID 1963582; active = well fitted activation curve with a large enough effect in the signal ratio in the repeat runs, not every such curve was filed as active; the % refers to the signal ratio)
Procedure, shortened: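 Quantitative HTS in p53RE-bla cells: after a 5 h settling period, compounds delivered in DMSO were left on cells for 16 h at 37 C, and reporter induction was measured as fluorescence following 2 h substrate loading.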

[10] = target: 5-hydroxytryptamine receptor 2A (Homo sapiens) (UniProt P28223); experiment: 5-hydroxytryptamine receptor 2A (HTR2A) small molecule antagonists, cell-based qHTS assay (AID 1963586); also: nearly all actives have a fitted effect of over 45% in size
Sequence of 5-hydroxytryptamine receptor 2A (Homo sapiens) (P28223 whole entry, looked up): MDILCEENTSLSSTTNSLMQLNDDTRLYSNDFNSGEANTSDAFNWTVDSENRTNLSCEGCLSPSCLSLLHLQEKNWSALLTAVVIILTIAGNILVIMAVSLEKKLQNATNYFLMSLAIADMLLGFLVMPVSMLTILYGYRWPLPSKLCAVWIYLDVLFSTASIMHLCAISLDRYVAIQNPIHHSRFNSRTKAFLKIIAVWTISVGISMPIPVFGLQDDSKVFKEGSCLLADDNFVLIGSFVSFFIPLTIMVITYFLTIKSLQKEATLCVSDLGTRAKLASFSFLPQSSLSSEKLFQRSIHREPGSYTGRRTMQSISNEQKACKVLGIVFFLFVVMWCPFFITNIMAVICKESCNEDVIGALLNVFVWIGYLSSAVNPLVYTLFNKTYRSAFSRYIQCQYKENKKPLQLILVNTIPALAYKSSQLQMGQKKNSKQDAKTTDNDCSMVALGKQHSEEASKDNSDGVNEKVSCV
Procedure, shortened: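 Antagonist-mode intracellular calcium assay: DOI (4 nM) added after 5 min compound pre-incubation at room temperature to dye-loaded HTR2A-CHO cells. Fluorescence followed for 3 min, sampled every second.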

[11] = target: 5-hydroxytryptamine receptor 2A (Homo sapiens) (UniProt P28223); experiment: 5-hydroxytryptamine receptor 2A (HTR2A) small molecule agonists, cell-based qHTS assay (AID 1963587); also: nearly all actives have a fitted effect of over 30% in size
Procedure, shortened: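 HTR2A-CHO cells, plated 18 h at 37 C/5% CO2, dye-loaded 1 h at 37 C; compounds in DMSO added by pin tool (agonist mode). Intracellular calcium flux read as kinetic fluorescence on FDSS over 2 min at 1 s intervals.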

[12] = target: Muscarinic acetylcholine receptor M1 (Homo sapiens) (UniProt P11229); experiment: Cholinergic receptor muscarinic 1 (CHRM1) small molecule antagonists, cell-based qHTS assay (AID 1963588); also: nearly all actives have a fitted effect of over 40% in size
Sequence of Muscarinic acetylcholine receptor M1 (Homo sapiens) (P11229 whole entry, looked up): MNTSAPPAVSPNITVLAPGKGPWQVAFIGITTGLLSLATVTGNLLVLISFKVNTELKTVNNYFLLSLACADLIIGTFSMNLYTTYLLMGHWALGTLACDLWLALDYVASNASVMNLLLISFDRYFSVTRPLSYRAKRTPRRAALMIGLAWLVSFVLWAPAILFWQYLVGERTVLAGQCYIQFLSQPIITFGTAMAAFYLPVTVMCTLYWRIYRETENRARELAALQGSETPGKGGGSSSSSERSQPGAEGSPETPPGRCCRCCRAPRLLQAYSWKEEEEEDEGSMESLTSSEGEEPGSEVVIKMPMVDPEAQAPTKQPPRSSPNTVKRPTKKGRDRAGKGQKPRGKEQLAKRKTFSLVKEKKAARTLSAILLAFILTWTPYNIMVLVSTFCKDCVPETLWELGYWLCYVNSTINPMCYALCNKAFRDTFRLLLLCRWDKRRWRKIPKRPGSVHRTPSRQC
Procedure, shortened: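 CHRM1-CHO calcium-flux assay, antagonist mode. Cells were seeded 18 h, dye-loaded 1 h at 37 C and given compound for 5 min at RT, then acetylcholine was added at 50nM. FDSS fluorescence was read 3 min; 15 concentrations, three runs.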

[13] = target: Muscarinic acetylcholine receptor M1 (Homo sapiens) (UniProt P11229); experiment: Cholinergic receptor muscarinic 1 (CHRM1) small molecule agonists, cell-based qHTS assay (AID 1963589); also: nearly all actives have a fitted effect of over 35% in size
Procedure, shortened: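 Agonist-mode qHTS in CHO cells stably carrying human muscarinic M1. Intracellular calcium is tracked by fluorescence every second after compound transfer; each compound runs at 15 concentrations in three independent runs.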

[14] = cAMP Responsive Elements (CRE) small molecule agonists, cell-based qHTS assay (AID 1963590)
Procedure, shortened: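 Agonist mode qHTS in CRE-bla HEK 293T cells: compounds dosed from DMSO for 3 h at 37 C/5% CO2, followed by LiveBLAzer B/G FRET substrate for 2 h at room temperature.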

[15] = cAMP Responsive Elements (CRE) small molecule antagonists, cell-based qHTS assay (AID 1963591; active = well fitted inhibition curve with a large enough effect in the signal ratio in the repeat runs, not every such curve was filed as active; the % refers to the signal ratio)
Procedure, shortened: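 Antagonist mode: test compounds are co-incubated with the adenylyl cyclase activator NKH477 (0.25 uM final) on CRE-bla HEK293T cells for 3 h at 37 °C, followed by LiveBLAzer substrate loading.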

[16] = target: Beta-2 adrenergic receptor (Homo sapiens) (UniProt P07550); experiment: Adrenergic beta2 receptor (ADRB2) small molecule antagonists, cell-based qHTS assay (AID 1963592); also: series mostly up to about 92 µM; nearly all actives have a fitted effect of over 50% in size
Sequence of Beta-2 adrenergic receptor (Homo sapiens) (P07550 whole entry, looked up): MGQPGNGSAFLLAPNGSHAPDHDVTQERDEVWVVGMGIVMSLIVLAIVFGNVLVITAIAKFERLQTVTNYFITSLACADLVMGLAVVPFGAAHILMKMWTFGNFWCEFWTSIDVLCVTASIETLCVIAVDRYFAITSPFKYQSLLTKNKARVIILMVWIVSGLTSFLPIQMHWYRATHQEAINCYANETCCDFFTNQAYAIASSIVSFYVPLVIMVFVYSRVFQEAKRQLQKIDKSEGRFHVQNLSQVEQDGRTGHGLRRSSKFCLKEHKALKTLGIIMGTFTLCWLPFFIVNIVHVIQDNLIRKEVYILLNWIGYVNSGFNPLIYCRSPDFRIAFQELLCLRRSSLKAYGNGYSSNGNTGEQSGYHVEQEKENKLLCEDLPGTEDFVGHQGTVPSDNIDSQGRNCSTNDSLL
Procedure, shortened: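 Cells (CHO, stable ADRB2 overexpression) incubated 18-20hr at 37C; compounds added from DMSO; agonist mix (1nM isoproterenol, 100uM IBMX, 25uM Ro-20-1724) added; 0.5hr RT; d2-cAMP and anti-cAMP-cryptate added; 1hr RT; 665/615 nm read.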

[17] = target: Beta-2 adrenergic receptor (Homo sapiens) (UniProt P07550); experiment: Adrenergic beta2 receptor (ADRB2) small molecule agonists, cell-based qHTS assay (AID 1963593);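 also: CHO cells stably overexpressing human ADRB2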
Procedure, shortened: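 CHO cells stably over-expressing ADRB2 were plated overnight at 37C, then dosed with compounds plus a stimulation mix containing 100uM IBMX and 25uM Ro-20-1724 for 0.5hr at room temperature. cAMP was measured by HTRF competition, 1hr.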

[18] = target: D(2) dopamine receptor (Homo sapiens) (UniProt P14416); experiment: Dopamine D2 receptor (DRD2) small molecule agonists, cell-based qHTS assay (AID 1963594); also: nearly all actives have a fitted effect of over 35% in size
Sequence of D(2) dopamine receptor (Homo sapiens) (P14416 whole entry, looked up): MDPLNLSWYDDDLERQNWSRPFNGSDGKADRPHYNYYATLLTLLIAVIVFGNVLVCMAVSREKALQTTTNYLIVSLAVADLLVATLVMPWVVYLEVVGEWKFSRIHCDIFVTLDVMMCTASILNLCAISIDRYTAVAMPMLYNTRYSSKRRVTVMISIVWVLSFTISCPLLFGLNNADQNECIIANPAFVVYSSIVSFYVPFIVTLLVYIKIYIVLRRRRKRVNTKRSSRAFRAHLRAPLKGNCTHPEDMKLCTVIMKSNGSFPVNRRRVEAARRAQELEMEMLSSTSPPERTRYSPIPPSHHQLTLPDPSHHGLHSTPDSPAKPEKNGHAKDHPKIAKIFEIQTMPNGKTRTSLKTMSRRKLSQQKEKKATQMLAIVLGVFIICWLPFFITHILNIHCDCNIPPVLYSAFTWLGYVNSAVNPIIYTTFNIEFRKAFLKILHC
Procedure, shortened: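 HEK293 cells stably expressing DRD2 were cultured 24 h at 37 C, then given Ro20-1724 (0.1 mM final) and compounds for 10 min at room temperature. NKH477 (200nM) was then added for 30 min. cAMP was read by HTRF.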

[19] = target: D(2) dopamine receptor (Homo sapiens) (UniProt P14416); experiment: Dopamine D2 receptor (DRD2) small molecule antagonists, cell-based qHTS assay (AID 1963595; active = well fitted inhibition curve with a large enough effect in the signal ratio in the repeat runs, with a control signal flat; the % refers to the signal ratio)
Procedure, shortened: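 HTRF cAMP read-out at 665 and 620 nm emission (340 nm excitation). Antagonist mode: compounds were tested against 12 nM quinpirole in DRD2-HEK293 cells, with 200 nM NKH477 raising cAMP and 0.1 mM Ro20-1724 blocking its breakdown.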

[20] = G protein-coupled receptor (GPCR) small molecule agonists, calcium flux assay: HEK293 wild type cell line counter screen (AID 1920065)
Procedure, shortened: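 Counter-screen of the Tox21 10K library for non-specific calcium release: dye-loaded cells received compounds in DMSO and were monitored by kinetic fluorescence (480/540 nm, 3 min). Fifteen concentrations, run in triplicate.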

Measured: Potency

COc1ccccc1O
inactive: [1] | [2] | [3] | [4] | [5] | [6] | [7] | [8] | [9] | [10] | [11] | [12] | [13] | [14] | [15] | [16] | [17] | [18] | [19]

CCCCCCCC/C=C\CCCCCCCC(=O)O
inactive: [1] | [2] | [3] | [4] | [5] | [6] | [7] | [8] | [9] | [10] | [11] | [12] | [13] | [14] | [15] | [16] | [17] | [18] | [19]

CC(C)(C)C1CCC(O)CC1 (centres undefined)
inactive: [1] | [2] | [3] | [4] | [5] | [6] | [7] | [8] | [9] | [10] | [11] | [12] | [13] | [14] | [16] | [17] | [18] | [19]

NC(N)=Nc1nc(CSCC/C(N)=N/S(N)(=O)=O)cs1
inactive: [1] | [2] | [3] | [4] | [5] | [6] | [7] | [8] | [9] | [14] | [16] | [17] | [18] | [19]

O=C=Nc1ccc(Cc2ccc(N=C=O)cc2)cc1
inactive: [1] | [2] | [3] | [4] | [5] | [6] | [7] | [8] | [9] | [10] | [11] | [12] | [13] | [14] | [15] | [16] | [18] | [19]

CCN(CC)CCOC(=O)c1ccc(N)cc1
inactive: [1] | [2] | [3] | [4] | [5] | [6] | [7] | [8] | [9] | [14] | [15] | [16] | [18] | [19]

CCCCCCc1ccc(O)cc1O
48.7 µM (active) and inactive: [1]
inactive: [2] | [3] | [4] | [5] | [6] | [7] | [8] | [9] | [12] | [13] | [15] | [16] | [17] | [18]

COCCCN
inactive: [1] | [2] | [3] | [4] | [5] | [6] | [7] | [8] | [9] | [10] | [11] | [12] | [13] | [14] | [15] | [16] | [17] | [18] | [19]

Cc1cccc(C)c1O
inactive: [1] | [2] | [3] | [4] | [5] | [6] | [7] | [8] | [9] | [10] | [11] | [12] | [13] | [14] | [15] | [16] | [18] | [19]

CCCCCC/C=C/CCCCCCCC(=O)O
inactive: [1] | [2] | [3] | [4] | [5] | [6] | [7] | [8] | [9] | [10] | [11] | [12] | [13] | [14] | [16] | [17] | [18] | [19]

O=C(c1ccc(O)cc1)c1ccc(O)cc1O
inactive: [1] | [2] | [3] | [4] | [5] | [6] | [7] | [8] | [11] | [12] | [13] | [15] | [16] | [18] | [19]

CCCCCCCCCCCCCC(=O)OC(C)C
inactive: [1] | [2] | [3] | [20] | [5] | [6] | [7] | [8] | [9] | [10] | [11] | [12] | [13] | [14] | [15] | [16] | [19]
